# About 2,000 (36%) of roughly 5,500 compounds were called active. About 18% were inconclusive and are not listed. This is one part of the list. Values without a mark were called inactive. Cut-off read from the data, not from the text of the source: active = normalized growth mostly below about 0.91 (no sharp cut-off); inconclusive = no clear call, values can overlap the other calls; inactive = mostly above about 0.92.
# Assay: chemical genetic growth profiling, strain panel (AID 1159580);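 note: tested at 20 µM; growth read once vehicle control cultures reached saturation at 30 °C; 1 = growth at the plate median or of vehicle wells; lower values mean less growth of the strain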
# Conditions: growth OD
# [1] = S. cerevisiae deletion strains, locus YDL101C, strain DUN1, active compounds read low
# [2] = S. cerevisiae deletion strains, locus YHR030C, strain SLT2, active compounds read low
compound,measurement,setting,value
Cc1cc(-c2onc(C)c2C(=O)Sc2ccccc2)no1,normalized growth,"S. cerevisiae deletion strains, locus YAR019C, strain CDC15, active compounds read low",0.941
same,normalized growth,"S. cerevisiae deletion strains, locus YBL105C, strain PKC1, active compounds read low",0.963
same,normalized growth,"S. cerevisiae deletion strains, locus YBR135W, strain CKS1, active compounds read low",0.939
same,normalized growth,"S. cerevisiae deletion strains, locus YBR136W, strain MEC1, active compounds read low",0.961
same,normalized growth,"S. cerevisiae deletion strains, locus YBR160W, strain CDC28, active compounds read low",0.954
same,normalized growth,"S. cerevisiae deletion strains, locus YDL017W, strain CDC7, active compounds read low",0.957
same,normalized growth,"S. cerevisiae deletion strains, locus YDL028C, strain MPS1, active compounds read low",0.958
same,normalized growth,[1],0.959
same,normalized growth,"S. cerevisiae deletion strains, locus YDL108W, strain KIN28, active compounds read low",0.962
same,normalized growth,"S. cerevisiae deletion strains, locus YDL132W, strain cdc53, active compounds read low",0.926
same,normalized growth,"S. cerevisiae deletion strains, locus YDL214C, strain PRR2, active compounds read low",0.826
same,normalized growth,"S. cerevisiae deletion strains, locus YDR052C, strain DBF4, active compounds read low",0.971
same,normalized growth,"S. cerevisiae deletion strains, locus YDR054C, strain cdc34, active compounds read low",0.918
same,normalized growth,"S. cerevisiae deletion strains, locus YDR226W, strain ADK1, active compounds read low",0.954
same,normalized growth,"S. cerevisiae deletion strains, locus YDR477W, strain SNF1, active compounds read low",0.811
same,normalized growth,"S. cerevisiae deletion strains, locus YER123W, strain YCK3, active compounds read low",0.736
same,normalized growth,"S. cerevisiae deletion strains, locus YER133W, strain GLC7, active compounds read low",0.823
same,normalized growth,"S. cerevisiae deletion strains, locus YFL009W, strain cdc4, active compounds read low",0.921
same,normalized growth,"S. cerevisiae deletion strains, locus YFL029C, strain CAK1, active compounds read low",0.921
same,normalized growth,"S. cerevisiae deletion strains, locus YFR003C, strain YPI1, active compounds read low",0.958
same,normalized growth,"S. cerevisiae deletion strains, locus YFR019W, strain FAB1, active compounds read low",0.909
same,normalized growth,"S. cerevisiae deletion strains, locus YFR028C, strain CDC14, active compounds read low",0.96
same,normalized growth,"S. cerevisiae deletion strains, locus YGR040W, strain KSS1, active compounds read low",0.852
same,normalized growth,"S. cerevisiae deletion strains, locus YGR052W, strain FMP48, active compounds read low",0.81
same,normalized growth,"S. cerevisiae deletion strains, locus YGR092W, strain DBF2, active compounds read low",0.705
same,normalized growth,[2],0.743 (active)
same,normalized growth,"S. cerevisiae deletion strains, locus YHR079C, strain IRE1, active compounds read low",0.704
same,normalized growth,"S. cerevisiae deletion strains, locus YHR082C, strain KSP1, active compounds read low",0.901
same,normalized growth,"S. cerevisiae deletion strains, locus YHR205W, strain SCH9, active compounds read low",0.657
same,normalized growth,"S. cerevisiae deletion strains, locus YIL147C, strain SLN1, active compounds read low",0.958
same,normalized growth,"S. cerevisiae deletion strains, locus YJL095W, strain BCK1, active compounds read low",0.704
same,normalized growth,"S. cerevisiae deletion strains, locus YJL128C, strain PBS2, active compounds read low",0.888
same,normalized growth,"S. cerevisiae deletion strains, locus YJL157C, strain FAR1, active compounds read low",0.819
same,normalized growth,"S. cerevisiae deletion strains, locus YJR016C, strain ILV3, active compounds read low",0.944
same,normalized growth,"S. cerevisiae deletion strains, locus YJR066W, strain TOR1 (second series), active compounds read low",0.708
same,normalized growth,"S. cerevisiae deletion strains, locus YJR066W, strain TOR1, active compounds read low",0.892
same,normalized growth,"S. cerevisiae deletion strains, locus YKL048C, strain ELM1, active compounds read low",0.942
same,normalized growth,"S. cerevisiae deletion strains, locus YKL067W, strain YNK1, active compounds read low",0.824
same,normalized growth,"S. cerevisiae deletion strains, locus YKL101W, strain HSL1, active compounds read low",0.881
same,normalized growth,"S. cerevisiae deletion strains, locus YKL193C, strain SDS22, active compounds read low",0.942
same,normalized growth,"S. cerevisiae deletion strains, locus YKL203C, strain TOR2, active compounds read low",0.885
same,normalized growth,"S. cerevisiae deletion strains, locus YLR113W, strain HOG1, active compounds read low",0.453 (active)
same,normalized growth,"S. cerevisiae deletion strains, locus YLR133W, strain CKI1, active compounds read low",0.867
same,normalized growth,"S. cerevisiae deletion strains, locus YLR403W, strain SFP1, active compounds read low",0.794
same,normalized growth,"S. cerevisiae deletion strains, locus YML070W, strain DAK1, active compounds read low",0.829
same,normalized growth,"S. cerevisiae deletion strains, locus YMR001C, strain CDC5, active compounds read low",0.935
same,normalized growth,"S. cerevisiae deletion strains, locus YMR205C, strain PFK2 (second series), active compounds read low",0.87
same,normalized growth,"S. cerevisiae deletion strains, locus YMR277W, strain FCP1, active compounds read low",0.925
same,normalized growth,"S. cerevisiae deletion strains, locus YNL006W, strain LST8, active compounds read low",0.962
same,normalized growth,"S. cerevisiae deletion strains, locus YNL020C, strain ARK1, active compounds read low",0.846
same,normalized growth,"S. cerevisiae deletion strains, locus YNL161W, strain CBK1, active compounds read low",0.947
same,normalized growth,"S. cerevisiae deletion strains, locus YNL183C, strain NPR1, active compounds read low",0.68
same,normalized growth,"S. cerevisiae deletion strains, locus YNL207W, strain RIO2, active compounds read low",0.947
same,normalized growth,"S. cerevisiae deletion strains, locus YNL222W, strain SSU72, active compounds read low",0.943
same,normalized growth,"S. cerevisiae deletion strains, locus YNL307C, strain MCK1 (second series), active compounds read low",0.802
same,normalized growth,"S. cerevisiae deletion strains, locus YOL078W, strain AVO1, active compounds read low",0.918
same,normalized growth,"S. cerevisiae deletion strains, locus YOL136C, strain PFK27, active compounds read low",0.843
same,normalized growth,"S. cerevisiae deletion strains, locus YOR061W, strain CKA2, active compounds read low",0.859
same,normalized growth,"S. cerevisiae deletion strains, locus YOR119C, strain RIO1, active compounds read low",0.836
same,normalized growth,"S. cerevisiae deletion strains, locus YOR231W, strain MKK1, active compounds read low",0.75
same,normalized growth,"S. cerevisiae deletion strains, locus YOR329C, strain SCD5, active compounds read low",0.95
same,normalized growth,"S. cerevisiae deletion strains, locus YPL031C, strain PHO85, active compounds read low",0.783
same,normalized growth,"S. cerevisiae deletion strains, locus YPL153C, strain RAD53, active compounds read low",0.756
same,normalized growth,"S. cerevisiae deletion strains, locus YPL204W, strain HRR25, active compounds read low",0.805
same,normalized growth,"S. cerevisiae deletion strains, locus YPL209C, strain IPL1, active compounds read low",0.944
same,normalized growth,"S. cerevisiae deletion strains, locus YPL256C, strain CLN2, active compounds read low",0.695 (active)
same,normalized growth,"S. cerevisiae deletion strains, locus YPR025C, strain CCL1, active compounds read low",0.956
same,normalized growth,"S. cerevisiae deletion strains, locus YPR106W, strain ISR1, active compounds read low",0.973
same,normalized growth,"S. cerevisiae deletion strains, locus YPR111W, strain DBF20, active compounds read low",0.97
same,normalized growth,"S. cerevisiae deletion strains, strain NNK1, active compounds read low",0.953
same,normalized growth,"S. cerevisiae deletion strains, strain TSCII, active compounds read low",0.93
CSc1cc(C(F)(F)F)cc(SC)c1SC,normalized growth,"S. cerevisiae deletion strains, locus YAL013W, strain DEP1, active compounds read low",0.993
same,normalized growth,"S. cerevisiae deletion strains, locus YBR229C, strain ROT2, active compounds read low",0.975
same,normalized growth,[1],0.992
same,normalized growth,"S. cerevisiae deletion strains, locus YDL134C, strain PPH21, active compounds read low",0.909 (active)
same,normalized growth,"S. cerevisiae deletion strains, locus YDR150W, strain NUM1, active compounds read low",1.01
same,normalized growth,"S. cerevisiae deletion strains, locus YEL061C, strain CIN8, active compounds read low",0.987
same,normalized growth,"S. cerevisiae deletion strains, locus YGR078C, strain PAC10, active compounds read low",0.981
same,normalized growth,[2],0.678 (active)
same,normalized growth,"S. cerevisiae deletion strains, locus YHR087W, strain rtc3, active compounds read low",0.953
same,normalized growth,"S. cerevisiae deletion strains, locus YJL187C, strain SWE1, active compounds read low",0.986
same,normalized growth,"S. cerevisiae deletion strains, locus YJR043C, strain POL32, active compounds read low",0.988
same,normalized growth,"S. cerevisiae deletion strains, locus YJR075W, strain HOC1, active compounds read low",0.945
same,normalized growth,"S. cerevisiae deletion strains, locus YKL190W, strain CNB1, active compounds read low",0.967
same,normalized growth,"S. cerevisiae deletion strains, locus YLR039C, strain RIC1, active compounds read low",0.785 (active)
same,normalized growth,"S. cerevisiae deletion strains, locus YLR058C, strain SHM2 (second series), active compounds read low",0.974
same,normalized growth,"S. cerevisiae deletion strains, locus YLR085C, strain ARP6, active compounds read low",0.958
same,normalized growth,"S. cerevisiae deletion strains, locus YLR262C, strain YPT6, active compounds read low",0.809 (active)
same,normalized growth,"S. cerevisiae deletion strains, locus YML094W, strain GIM5, active compounds read low",1.01
same,normalized growth,"S. cerevisiae deletion strains, locus YMR219W, strain ESC1, active compounds read low",0.978
same,normalized growth,"S. cerevisiae deletion strains, locus YMR263W, strain SAP30, active compounds read low",0.997
same,normalized growth,"S. cerevisiae deletion strains, locus YMR307W, strain GAS1, active compounds read low",0.373 (active)
same,normalized growth,"S. cerevisiae deletion strains, locus YNL153C, strain GIM3, active compounds read low",1
same,normalized growth,"S. cerevisiae deletion strains, locus YNL298W, strain CLA4 (second series), active compounds read low",0.975
same,normalized growth,"S. cerevisiae deletion strains, locus YNL322C, strain KRE1, active compounds read low",0.969
same,normalized growth,"S. cerevisiae deletion strains, locus YNR030W, strain Alg12, active compounds read low",0.974
same,normalized growth,"S. cerevisiae deletion strains, locus YPL055C, strain LGE1, active compounds read low",0.866
same,normalized growth,"S. cerevisiae deletion strains, locus YPL241C, strain CIN2, active compounds read low",0.986
same,normalized growth,"S. cerevisiae deletion strains, locus YPR135W, strain CTF4, active compounds read low",0.909
same,normalized growth,"S. cerevisiae strains, strain wild type, active compounds read low",0.925

# From PubChem BioAssay AID1159580 (chemical genetic matrix, 2015)
